# Data taken from PubChem BioAssay (Tox21).
# Results filed as inconclusive are left out. Values without a mark were called inactive. The source made the active and inactive calls. Calls follow the shape of the dose curve; as a rule, active = well fitted activation curve with a large enough effect in the repeat runs; inconclusive = weak or mixed curves; inactive = no such curve, though single readings can be large or run the other way. Positions of bridges follow the written chain, without caps; N, C: chain ends. Non-standard residues stand in square brackets, D forms with d. Residues, ends and D or L forms follow the SMILES beside them. hArg = N=C(N)NCCCC[C@H](N)C(=O)O; Mpa = O=C(O)CCS
# Assay: qHTS assay for small molecules that induce genotoxicity in human embryonic kidney cells expressing luciferase-tagged ATAD5 (AID 651632); also: nearly all actives have a fitted effect of over 15% in size
# Settings: HEK293T ATAD5-luciferase induction, 16 h; series mostly up to 83.3 µM; activation: at the top concentration
# Text: U.S. Tox21 Program National Center for Advancing Translational Sciences [NCATS] NIH Chemical Genomics Center [NCGC] U.S. Environmental Protection Agency [EPA] National Institutes of Environmental Health Sciences [NIEHS] National Toxicology Program [NTP] U.S. Food and Drug Administration [FDA] Tox21 Assay Overview: As cancer cells divide rapidly and during every cell division they need to duplicate their genome by DNA replication. The failure to do so results in the cancer cell death. Based on this concept, many chemotherapeutic agents were developed but have limitations such as low efficacy and severe side effects etc. A new cell based assay was developed to find the compounds that effectively block DNA replication either by directly damaging DNA or by inhibiting other cellular mechanisms. Enhanced Level of Genome Instability Gene 1 (ELG1; human ATAD5) protein levels increase in response to various types of DNA damage. Using a luciferase reporter-gene tagged with ATAD5, a cell-based assay [developed by Kyungjae Myung, NHGRI, NIH] was used to measure the induction of ATAD5 in human embryonic kidney cells (HEK293T). So, increase in luciferase activity can be used to identify the compounds that cause genetic stress.
# Tox21 Assay Protocol Summary: For genotoxicity screening, 2,000 cells in 5 uL/well were dispensed into white, solid-bottom 1536-well plates using a Multidrop Combi (Thermo Scientific) dispenser. Following transfer of 23 nL compound or DMSO vehicle by a pin tool, the plates were incubated 16 hr at 37C and 5% CO2. 5 ul Amplite (AAT Bioquest, Inc.) was then added to each plate and following 30 min incubation at room temperature, luciferase activity was quantified on a ViewLux CCD-based plate reader.
# % is scaled to controls: 0 for no effect and ±100 for the full control effect.
SMILES,activation,outcome
CCC[C@@H]1C[C@@H](C(=O)N[C@@H]([C@H]2O[C@H](SC)[C@H](O)[C@@H](O)[C@H]2O)[C@@H](C)O)N(C)C1,-0.145%,
COc1nc(N)nc2nc[nH]c12,4.39%,
CCO[Si](CC)(OCC)OCC,1.39%,
COC(=O)c1ccccc1C(=O)O,1.73%,
C=CC(=O)CCCCC,0.94% [at 95.3 µM],
CC(C)OC(=O)CCC(=O)OC(C)C,-3.04%,
CC1=NN(c2ccc(S(=O)(=O)O)cc2)C(=O)C1,0.802%,
CC(=O)CCC1=C(C)CCCC1(C)C,1.2%,
CCCCCCCCCCCCCCC(=O)NC(CO)CCCCCCCCCCCCCC (stereo not given),3.47% [at 95.3 µM],
CCCCCCCCCCCCCCCCCC#N,5.22% [at 95.3 µM],
CC(Oc1cc(Cl)ccc1Cl)C(=O)O (stereo not given),2.7%,
CO[C@@]1(NC(=O)Cc2cccs2)C(=O)N2C(C(=O)O)=C(COC(N)=O)CS[C@@H]21,,inactive
CC1(C)CC(OC(=O)CCCCCCCCC(=O)OC2CC(C)(C)NC(C)(C)C2)CC(C)(C)N1,-0.762% [at 39.1 µM],
Cc1ccccc1C(N)=O,1.63%,
[O]=[Mo](=[O])=[O],1.92% [at 39.1 µM],
CCCCC1CCC(O)CC1 (stereo not given),1.89%,
C/C=C(\C)C(C)=O,2.66%,
OCC1(CO)COCOC1,-1.98%,
CC1(C)O[C@H]2CC(=O)OC[C@]23[C@H]2CC[C@@]4(C)[C@H](c5ccoc5)OC(=O)[C@H]5O[C@]54[C@]2(C)C(=O)C[C@@H]13,3.1%,
CC1CC(=O)CC(C)(C)C1 (stereo not given),-2.25%,

SMILES,activation,outcome
CC(C)CCOC(=O)c1ccccc1,-0.534%,
NC(=O)[C@@H]1CSSCCC(=O)N[C@@H](CCCCN=C(N)N)C(=O)NCC(=O)N[C@@H](CC(=O)O)C(=O)N[C@@H](Cc2c[nH]c3ccccc23)C(=O)N2CCC[C@H]2C(=O)N1 ([Mpa][hArg]GDWPC-NH2; disulfide 1-7),2.45%,
OCC(O)CN1CCN(c2ccccc2)CC1 (stereo not given),0.745%,
C=C(C)[C@@H]1CC=C(C)C(=O)C1,-0.768%,
CC(C)Cn1cnc2c1c(=O)n(C)c(=O)n2C,1.3%,
COP(=O)(O)OP(=O)(O)OC,1.7%,
CO/N=C(/C(=O)N[C@@H]1C(=O)N2C(C(=O)[O-])=C(C[n+]3ccn4ncccc43)CS[C@H]12)c1nsc(N)n1,,inactive
Cc1c(Cl)cccc1Cl,2.1%,
C=CC/C=C/C,2.72% [at 95.3 µM],
CCc1occc(=O)c1O,1.51%,
N[C@@H](Cc1ccc(O)cc1)C(=O)O,0.897%,
CC(C)OC(=O)OCOP(=O)(CO[C@H](C)Cn1cnc2c(N)ncnc21)OCOC(=O)OC(C)C,,inactive
C=CC(=O)OCC1CCCO1 (stereo not given),-2.65%,
Cc1cccc(Cl)c1,0.839%,
CCCCCC/C=C/C(=O)OC,0.259%,
CCOc1cccc(N)c1,-0.981%,
O=C(O)CCCCCC(=O)O,1.71% [at 95.3 µM],
COc1ccc(CCO)cc1,0.99%,
CC1(C)Oc2ccc(C#N)cc2[C@@H](N2CCCC2=O)[C@@H]1O,,inactive
Cc1ccc(N)cc1S(=O)(=O)O,2.04%,
